Assay outcomes as filed in PubChem.
TDP1 cell noCPT: qHTS for Inhibitors of human tyrosyl-DNA phosphodiesterase 1 (TDP1): qHTS in cells in absence of CPT | DT40 Tdp1-/- hTDP1 cells, no CPT, ATP luminescence, 48 h | Potency, µM (series often up to 46.2 µM), inactives show at the highest dose activity change, negative = growth inhibition, most hits filed as inhibitors | 15% of 420,000 active; further: potency means the concentration at half of the fitted maximal effect; nearly all actives have a fitted effect of over 55% in size
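Growth kinetics read by CellTiter-Glo luminescence after ≥48 hr at 37 °C. Cells: DT40 Tdp1-/- stably carrying human TDP1, 400 per well, compound exposure in the absence of CPT (DMSO vehicle).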
HT1080 IDH1KD tx: HT-1080 IDH1 knockdown cell toxicity (counter line); Potency, µM (top dose mostly 46.1 µM), for the others: at the top dose activity, negative = toxicity, hits mostly cytotoxic; HT-1080 IDH1 knockdown viability, ATP luminescence, 48 h; 2% of 360,000 active;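 further: potency means the concentration at half of the fitted maximal effect; 0% = DMSO wells and -100% = cell-free medium wells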
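Using the IDH1-knockdown HT-1080 line run in the same batch and compound series as the NT line, viability after 48 h at 37 °C was determined by CellTiter-Glo luminescence and expressed as % activity.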
HT1080NT lethal: kills 2HG-producing HT-1080-NT fibrosarcoma cells; HT-1080-NT fibrosarcoma viability, CellTiter-Glo ATP luminescence, 48 h; Potency, µM (doses to about 46.1 µM), without a hit: top-dose activity, negative = less viability, most hits filed as cytotoxic; 1.6% of 360,000 active;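 further: NT is the 2HG producing partner of a matched IDH1 knockdown line; potency means the concentration at half of the fitted maximal effect; 0% = DMSO-treated cells and -100% = media-only wells without cells; nearly all actives have a fitted effect of over 55% in size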
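750 cells/well, RPMI + 5% FBS; 2 h settle, compound pin-transfer, 48 h at 37 degrees C. CellTiter-Glo 10 min RT, luminescence. Normalized to DMSO and media-only wells.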
TDP1 cell CPT: DT40-hTDP1 cell growth loss with CPT. Potency, µM (highest dose often 46.2 µM), inactives show at the highest dose activity change, negative = growth inhibition, actives largely listed as inhibitors. AID 686979. chicken DT40 Tdp1-/-;hTDP1 cells + 20 nM CPT, ATP luminescence, 48 h. 12% of 420,000 active; further: potency means the concentration at half of the fitted maximal effect; nearly all actives have a fitted effect of over 55% in size
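Chicken DT40 Tdp1-/- cells stably complemented with human TDP1 were seeded at 400 cells/well in medium containing 20 nM camptothecin, exposed to pin-transferred compounds, and grown at 37 °C for at least 48 hr. Viability was read as ATP luminescence.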
IL1B secr inh: inflammasome signaling inhibition, IL-1 beta readout. AID 743279. 4.7% of 360,000 active. THP-1 LPS/ATP IL-1B secretion, AlphaLISA, 16 h; hits give low values. activity change, % at 57.5 µM; in the data active means activity change below about -50%; inconclusive means mostly about -30% to -49%
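THP-1 cells pretreated 1 hr with compounds (up to 57.5 uM final), then stimulated with LPS (250 ng/mL final) plus ATP (1.25 mM final); secreted IL-1B measured by AlphaLISA after 16 hr, decreased signal indicating inhibition.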
* marks the source's active call; other numbers are inactive results; ? = inconclusive; · = no result given. In the library only some 19% were active in any assay of this set; here they are far more common. Unless noted, the call rests on the fitted dose curve; in most records, active means well fitted curve in the direction sought with a large enough effect; inconclusive means small, poorly fitted or top-dose-only effect, or another doubt; inactive means no such curve, though single readings can be large; an effect the other way counts as inactive or inconclusive. Unless noted, on the % scale 0 is the no-effect control and ±100 the full control effect.

SMILES	TDP1 cell noCPT	HT1080 IDH1KD tx	HT1080NT lethal	TDP1 cell CPT	IL1B secr inh
Cn1c(=O)c2c(nc(Cc3ccccc3)n2C)n(C)c1=O	2.3%	10.6%	21.7%	-0.1%	6.4
CC(=O)Nc1cccc(C(=O)/C=C/c2ccc(N(C)C)cc2)c1	?	0.7%	3.0%	3.0%	?
O=c1onc(-c2ccccc2)n1Cc1ccc([N+](=O)[O-])cc1	-22.8%	-10.7%	-11.3%	0.0%	-13.4
Cn1c(NCc2cccs2)nc2ccccc21	-21.1%	2.9%	-2.4%	-3.2%	6.8
CN1CCC(N(C)C(=O)c2cccc(S(=O)(=O)N3CCc4ccccc43)c2)CC1	-8.4%	-4.5%	-7.6%	-14.9%	-23.8
COc1ccc(C(C#N)N2CCC(c3ccccc3)=N2)cc1OC (configuration not stated)	-29.2%	18.2%	19.7%	-17.6%	-51.1*
Cc1c(C(=O)OCc2ccccc2)[nH]c2c1C(=O)CC(c1ccc(N(C)C)cc1)C2 (configuration not stated)	-18.4%	·	·	?	·
Cn1c(COc2ccccc2)nnc1SCC(=O)NC1CCCC1	-8.0%	5.5%	4.5%	5.1%	20.0
CC(OC(=O)CCCNC(=O)c1ccc(Cl)cc1)C(=O)N(C)Cc1ccccc1 (configuration not stated)	?	6.5%	0.6%	?	31.8
O=C(Nc1ccc2ncccc2c1)c1cccc(Br)c1	-21.9%	8.7%	12.0%	?	-4.5
O=S(=O)(Nc1nc2n(n1)C(c1ccc(F)cc1)C=C(c1ccccc1)N2)c1ccccc1 (configuration not stated)	20.6µM*	·	·	?	·
O=C(N/N=C\c1ccc(-c2ccc([N+](=O)[O-])cc2)o1)C1COc2ccccc2O1 (configuration not stated)	23.1µM*	-15.4%	-4.2%	?	-21.7
Cc1ccc2nc(N3CCN(C(=O)c4cccs4)CC3)c(C#N)cc2c1	14.6µM*	-4.0%	-3.3%	20.6µM*	-58.8*
Cc1oc(-c2cccc(F)c2)nc1CN(Cc1ccccc1)C[C@@H]1CCC(=O)N1	?	-21.4%	-1.5%	-0.4%	-22.4
CCOc1ccccc1NC(=O)c1c2c(nc3ccccc13)C(=O)N(C1CCCCC1)C2	5.8µM*	·	·	6.51µM*	·
Cc1ccc(C)c(Cn2c(SCC(=O)NCc3ccccc3)nc3ccccc32)c1	18.4µM*	·	·	?	·
COc1ccc(NC(=O)CN2C(=O)/C(=C3\SC(=S)N(C4CCS(=O)(=O)C4)C3=O)c3ccccc32)cc1 (configuration not stated)	18.4µM*	?	1.4%	9.2µM*	?
CC(C)N(C(=O)Cn1cc(S(=O)(=O)Cc2ccc(Br)cc2)c2ccccc21)C(C)C	16.4µM*	·	·	23.1µM*	·
Cc1ccc(-c2nn3c(C)nnc3c3ccccc23)cc1S(=O)(=O)NCC(C)O (configuration not stated)	-58.8%	·	·	?	·
O=C(CN(C1CC1)S(=O)(=O)c1ccc(S(=O)(=O)NC2CCCCC2)cc1)Nc1ccccc1	?	-36.8%	?	?	-12.5
Cc1ccc(-c2nc3c4ccccc4ccn3c2Cc2ccccc2C(F)(F)F)cc1	16.4µM*	8.4%	10.4%	?	22.2
CC(C)(C)c1ccc(S(=O)(=O)N(CCCN2CCOCC2)Cc2cccs2)cc1	16.4µM*	?	?	?	?
COc1ccc(N2CCN(CC(=O)Nc3c(C)cccc3C)CC2)cc1	?	4.1%	0.8%	?	7.2
CC(=O)c1cccc(NS(=O)(=O)c2ccc(NC(=O)N3CCCCC3)cc2)c1	9.2µM*	-29.5%	?	5.17µM*	9.5
O=C(/C=C/c1ccccc1)Nc1cccc(C(=O)NC2CC2)c1	-28.8%	17.1%	13.0%	-2.8%	-64.1*
SMILES	TDP1 cell noCPT	HT1080 IDH1KD tx	HT1080NT lethal	TDP1 cell CPT	IL1B secr inh
COc1ccc(N2CCN(CC(=O)Nc3ccccc3C(=O)NCc3ccccc3)CC2)cc1	18.4µM*	-8.8%	-13.0%	14.6µM*	3.1
COCCCN1C(=O)c2ccc(C(=O)OCC(=O)N3CCN(c4ccccc4)CC3)cc2C1=O	-10.1%	0.6%	13.4%	2.9%	24.3
CCOc1ccccc1Nc1nc2ccc(C)cc2n2cnnc12	-13.3%	3.1%	0.2%	?	0.0
CN(C)CCCNC(=O)c1cc(C(=O)c2c(Cl)cccc2Cl)c[nH]1	4.3%	0.9%	-4.1%	?	-19.8
C=CCn1c(O)c(C2=c3ccccc3=NC2=O)c2ccccc21	4.11µM*	20.6µM*	23.1µM*	?	-0.2
CC(NC(=O)c1ccccc1NC(=O)CN1CCN(c2ccccc2O)CC1)c1ccccc1 (configuration not stated)	?	1.9%	3.7%	?	13.4
CC(C)CN(CCCNC(=O)CN1N=C(c2ccccc2)CCC1=O)CC(C)C	-4.3%	·	·	0.6%	·
C=CCNC(N)=S	19.4%	19.2%	11.1%	1.9%	14.4
CC1CCCC(NC(=O)COC(=O)CCC(=O)c2ccc(F)cc2)C1C (configuration not stated)	-23.8%	1.0%	0.0%	-21.2%	2.7
O=C(Nc1ccc(Cl)cn1)c1ccc(Oc2ccccc2)cc1	?	-2.7%	-14.5%	3.0%	-67.0*
COc1ccccc1C(=O)O/N=C(/C)c1ccc(N2C(=O)C3CCCCC3C2=O)cc1 (configuration not stated)	-17.4%	1.4%	6.5%	3.3%	64.2
COc1ccc(CNC(=O)CCCCCNc2nc(=S)[nH]c3ccccc23)cc1	10.3µM*	-13.2%	-9.6%	?	-15.7
COc1ccc2[nH]c3c(C)c4ccncc4c(C)c3c2c1	0.92µM*	18.4µM*	23.1µM*	0.259µM*	-100.3*
CCOc1cc2c(cc1OCC)C(c1ccc(C(=O)O)cc1)NCC2 (configuration not stated)	-0.7%	5.6%	10.5%	6.8%	29.1
COc1ccc(Cl)cc1Nc1nc2ccc(C(=O)c3ccccc3)cc2n2cnnc12	-17.5%	·	·	-11.9%	·
O=C(COc1ccc(-c2nnco2)cc1)N1CCOCC1	7.0%	-2.1%	0.0%	3.7%	-0.1
O=C(NC(=S)N1CCOCC1)c1cn(-c2ccccc2)nc1-c1ccccc1	?	-5.0%	-20.2%	?	-3.1
C[N+]1(CC(=O)c2ccc(Oc3ccc(C(=O)C[N+]4(C)CCOCC4)cc3)cc2)CCOCC1	-17.8%	·	·	-12.0%	·
COc1ccc(Cl)cc1C(=O)NNC(=O)CCNC(C)=O	-8.4%	-1.1%	1.6%	-6.6%	-4.4
COc1ccc2cc3c(nc2c1)OCC3	-8.3%	-3.5%	-5.5%	-2.3%	-17.8
